Test results published in PubChem BioAssay (NCI).
This is part of a sample that, as a whole, favours compounds with a hit. Of some 83,000 tested, about 20% had one in any assay.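 Method: cells in 96-well plates; compound added at one concentration; 48 h incubation; percent growth measured; values under 10 scored active.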 Values without a mark were called inactive. Calls of active or inactive are those of the source.

The compounds below were run on OVCAR-8 ovarian (assay: NCI-60 one-dose screen, 48 h (100 = growth as untreated, 0 = no growth, -100 = all killed)). Conditions: 10 µM.

| Structure (SMILES) | growth |
| --- | --- |
| Cc1ccc(C(=O)N/C(=C2/OCCN2C)[P+](c2ccccc2)(c2ccccc2)c2ccccc2)cc1 | 80.5% |
| CN(C)c1ccc(/C=C/c2nc3ccccc3c(=O)n2CC(=O)Nc2ccc(Cl)cc2)cc1 | 2.8% (active) |
| Cc1ccc(CNC(=O)Cc2ccc3c(c2)CN(C2CCC(=O)NC2=O)C3=O)cc1 (stereo not drawn) | 1.57% (active) |
| Cc1ccn2c(C(=O)c3ccccc3)cc(-c3cc(-c4ccc(N(C)C)cc4)c(C#N)c(N)n3)c2c1 | 15.1% |
| CCOP(=O)(OCC)O[C@H]1CCC(=O)[C@@H]2[C@H]1[C@H]1C[C@@H]3[C@@]4(C)CCCC(C)(C(=O)OC)[C@@H]4CC[C@@]23C=C1C(C)C (stereo partly drawn) | 55.5% |
| C#CCNC(=O)CCC(=O)OC[C@]12CC[C@@H](C(=C)C)[C@@H]1C1CC[C@@H]3[C@@]4(C)CCCNC(C)(C)[C@@H]4CC[C@@]3(C)[C@]1(C)CC2 (stereo partly drawn) | -59.9% (active) |
| C/C(=N\N=C\c1ccc(N(C)C)cc1)c1ccc2c(c1)Nc1ccccc1S2 | 38.5% |
| O=C(Nc1ccc(Cl)c([N+](=O)[O-])c1)Nc1ccc(Cl)c([N+](=O)[O-])c1 | 20.7% |
| COc1ccc(CN2[C@H](C(=O)NCc3ccc(C(=O)NO)cc3)Cc3c([nH]c4ccccc34)[C@H]2C2CC2)cc1 | 39.3% |
| O=C(NO)c1ccc(CNC(=O)[C@H]2Cc3c([nH]c4ccccc34)[C@H](c3ccc(Cl)cc3)N2)cc1 | 16.1% |
| O=C(Cn1nc(-c2ccccc2)ccc1=O)NN1C(=O)c2ccccc2C1=O | 81.9% |
| OCc1[nH]nc2cc(Nc3ncc4ccc(Br)c(OC5CCC(O)CC5)c4n3)ccc12 (stereo not drawn) | 8.63% (active) |
| COc1cc2c3c(n(CCCNCCO)c(=O)c2cc1OC)-c1nc2c(cc1C3=O)OCO2 | -69.3% (active) |
| COc1ccc(CN2[C@H](C(=O)NCCCCCCC(=O)NO)Cc3c([nH]c4ccccc34)[C@H]2C2CC2)cc1 | 2.69% (active) |
| COc1ccc(C2N(c3ccc(Br)cc3)N=C(C(C)=O)N2[C@H]2[C@H](OC(C)=O)O[C@H](COC(C)=O)[C@@H](OC(C)=O)[C@@H]2OC(C)=O)cc1 (stereo partly drawn) | 78% |
| CN1C(=O)N(C)C2SC(N/N=C/c3cccs3)=NC21 (stereo not drawn) | 34.4% |
| Cc1cc(C)nc(/N=C(\N)Nc2ccc(S(=O)(=O)Nc3nc(C)cc(C)n3)cc2)n1 | 107% |

| Structure (SMILES) | growth |
| --- | --- |
| O=C(Cc1ccc2c(c1)CN(C1CCC(=O)NC1=O)C2=O)NCCc1ccccc1 (stereo not drawn) | 4.26% (active) |
| CCNCCCn1c2c(c3cc(OC)c(OC)cc3c1=O)C(=O)c1cc3c(nc1-2)OCO3 | -64.5% (active) |
| O=C(CNc1nc(-c2ccccc2)cs1)Nc1ccc(Cl)cc1[N+](=O)[O-] | 10.8% |
| Cc1ccc2nc(-c3ccc(-c4nnc(SCC(=O)Nc5ccc(Cl)cc5)o4)cc3)[nH]c2c1 | -11.8% (active) |
| Cc1ccc(C(=O)NNC(=O)CSc2nc3ccccc3c(=O)[nH]2)cc1 | 97.8% |
| CN(C)CCNC(=O)OCCCCOc1cc(O)c2c(=O)cc(-c3ccccc3)oc2c1 | 3.84% (active) |
| CCCCSc1nc(Nc2ccc(/C(C)=N/NC(N)=S)cc2)c(C#N)c(-c2ccccc2)n1 | 15.1% |
| O=c1[nH]c2ccccc2cc1CSc1ccc(Nc2nccc(-c3ccc4c(c3)OCO4)n2)cc1 | 75% |
| COc1cc2oc(-c3cccc(C(=O)Nc4ccc(Cl)cc4)c3)cc(=O)c2c(OCCNC(=O)CNC(=O)OC(C)(C)C)c1OC | 48% |
| Cc1ccc2nc(-c3ccc(-c4nnc(SCC(=O)Nc5ccc(Br)cc5)o4)cc3)[nH]c2c1 | 20.4% |
| COc1ccc(CN2[C@@H](C(=O)NCc3ccc(C(=O)NO)cc3)Cc3c([nH]c4ccccc34)[C@@H]2C)cc1 | 27.9% |
| O=C(CNc1nc(-c2ccccc2)cs1)Nc1cccc(Cl)c1 | 32.1% |
| NS(=O)(=O)c1ccc(NC(=O)CSc2ccc(-c3ccc(Cl)cc3)nn2)c(Br)c1 | 3.04% (active) |
| Clc1ccc2c(N/N=C/c3c[nH]c4ccc(Br)cc34)ccnc2c1 | -64.6% (active) |
| Cc1ccc(-c2ccc(SCC(=O)Nc3ccc(S(N)(=O)=O)cc3Br)nn2)cc1 | -29.8% (active) |
| CC(=O)Nc1ccc(-c2cn(-c3cccc(C(=O)Nc4cccc(OC(F)(F)F)c4)c3)nn2)cn1 | 57.1% |
